Screens as filed in PubChem.
CYP2C19 inh: blocks human cytochrome P450 2C19. inhibition, % at 5 µM. 96,000 compounds, 21% hits. P33261. CYP2C19 Supersomes, luciferin-H EGE luminescence, 30 min. AID 778;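 active = CYP2C19 inhibition above a set limit at 5 µM in the primary screen, cut at about 50% in these data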;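 also: plate controls were negative control wells for no effect and 2.5 mM tranylcypromine positive control for full effect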
Pyk2 oligo antag: Pyk2 (human) oligomerization antagonism; z-score (the deposit names both 25 µM and 10 µM); AID 1347419; Q293 cells, Pyk2 FERM NanoBiT luminescence; hits give low values; Q14289; 99,000 compounds, 0.83% hits;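 active = Z-score of -3 or lower, scaled per plate to the spread of control and sample wells; inactive = z-score above -3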;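 also: negative z-score means lost luminescence so less FERM oligomerization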
CYP2C9 act: CYP2C9 (human) activation. P11712. recombinant CYP2C9, luciferin-H conversion, luminescence; hits give high values; factor 1 = untreated enzyme, 0 = blocked. activation factor at 5 µM. 96,000 compounds, 1.4% hits;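 active = activation factor of 2 or more for CYP2C9 at a 5 µM dose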;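 also: 0 = sulfaphenazole-blocked wells and 1 = vehicle-only wells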
Target sequence (P11712 whole entry, looked up): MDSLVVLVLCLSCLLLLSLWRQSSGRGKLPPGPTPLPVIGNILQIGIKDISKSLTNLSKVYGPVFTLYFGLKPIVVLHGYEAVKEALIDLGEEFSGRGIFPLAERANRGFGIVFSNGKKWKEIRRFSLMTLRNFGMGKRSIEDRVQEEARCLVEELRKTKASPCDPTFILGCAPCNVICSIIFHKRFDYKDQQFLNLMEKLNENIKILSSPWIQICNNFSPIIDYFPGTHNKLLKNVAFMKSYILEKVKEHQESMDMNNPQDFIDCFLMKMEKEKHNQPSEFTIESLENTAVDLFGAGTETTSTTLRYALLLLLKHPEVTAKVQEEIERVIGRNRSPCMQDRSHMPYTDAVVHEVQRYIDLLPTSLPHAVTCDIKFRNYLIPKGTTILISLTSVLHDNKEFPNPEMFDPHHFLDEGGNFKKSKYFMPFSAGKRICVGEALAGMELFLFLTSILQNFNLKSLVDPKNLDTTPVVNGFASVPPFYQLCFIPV
CYP2C9 inh: blocks human cytochrome P450 2C9 | P11712 | CYP2C9 Supersomes, luciferin-H conversion, luminescence | inhibition, % at 5 µM | 96,000 compounds, 20% hits;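 active = blocking of liver enzyme CYP2C9 beyond about 50% at 5 µM, limit read from the data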
Cav3 T inh: blocks human Cav3.2 T-type calcium channel | O95180 | Cav3.2-expressing cells, Fluo-4 calcium fluorescence FDSS; hits give low values | B-score at 10 µM | 100,000 compounds, 4% hits | AID 449739;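 active = single-dose well whose peak fluorescence ratio is a statistical outlier from its plate by either plate-standardised score or position-corrected B-score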
CYP2C19 act: activators of human cytochrome P450 2C19. P33261. recombinant CYP2C19, luciferin-H EGE luminescence; hits give high values; 0 = fully inhibited enzyme, 1 = untreated enzyme. activation factor at 5 µM. 96,000 tested, under 10 active. AID 1025;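 active = activation factor of at least 2 at 5 µM in the primary screen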;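 also: 0 = wells with 2.5 mM tranylcypromine and 1 = vehicle-only wells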
Starred values were filed as active, the others as inactive; . = no result shown. Most compounds without a hit are left out; they make up all but 27% or so of the library.

SMILES	CYP2C19 inh	Pyk2 oligo antag	CYP2C9 act	CYP2C9 inh	Cav3 T inh	CYP2C19 act
Cc1cc(N(C)C)c(C#N)c(N2CCOCC2)n1	-4	0.36	1.2	-17	-0.063	1
COc1cccc(CC2CC(=O)N(CCc3ccc4c(c3)OCO4)C2=O)c1 (stereo unspecified)	96*	0.27	0.5	47	-2.9	0
Nc1cc(Cl)ccc1C(=O)OCC(=O)NC1CCS(=O)(=O)C1 (stereo unspecified)	24	-0.61	1.1	-9	-0.0078	0.8
COc1ccc(OC)c(S(=O)(=O)n2cccn2)c1	5	-0.02	1.2	-23	0.67	0.9
CCN(CC)S(=O)(=O)c1ccc(OC(C)C)c(NC(=O)c2c3c(nc4ccccc24)CCN(Cc2ccccc2)C3)c1	.	-0.33	.	.	.	.
Cn1c(=O)[nH]c(=O)c2c1nc(NCCCO)n2CCCc1ccccc1	10	0.59	0.9	10	-0.2	0.9
NC(=O)c1nsc(C(=O)N(CC(=O)NCc2ccc3c(c2)OCO3)C2CCCC2)c1N	42	0.54	1.1	-8	2.9	0.6
Cc1ccc2nsnc2c1S(=O)(=O)N(CCO)Cc1cc2cc3c(cc2[nH]c1=O)OCCO3	-2	-0.54	0.8	16	1.4	1
CC(=O)c1ccc(N2CCN(C(=O)c3ccco3)CC2)c(F)c1	14	0.87	0.9	13	0.48	0.9
CCCCn1c(N)c(Sc2ccc(C)cc2)c(=O)[nH]c1=O	53*	0.33	0.6	41	-0.47	0.5
CCOC(=O)C1CCN(C(=O)CSc2nnc(-c3ccco3)n2-c2ccccc2)CC1	53*	-0.09	0.5	54*	1.3	0.5
Cn1cc(NC(=O)c2cc(NC(=O)c3cc(NC=O)cn3C)cn2C)cc1C(=O)NCCC(=N)N	.	.	.	.	1.8	.
COc1cccc(C2CC(c3ccc(C)cc3)n3ncnc3N2)c1 (stereo unspecified)	97*	.	0.4	63*	-0.4	0
CCCn1c(C(O)c2ccc3c(c2)OCO3)nc2ccccc21 (stereo unspecified)	98*	-1.1	0.4	60*	-0.074	0
O=C(CC1Oc2ccccc2NC1=O)NCCc1ccccc1 (stereo unspecified)	42	.	1.7	-75	0.84	0.6
CCc1nc2cc(CC(=O)O)ccc2o1	-3	0.44	0.8	20	0.081	1
CC(C)Sc1nc2c(c(=O)[nH]1)C(c1cccs1)C1=C(CC(C)(C)CC1=O)N2 (stereo unspecified)	33	.	0.3	68*	-0.011	0.7
c1ccc(-c2noc(CSc3nc4ccccc4o3)n2)cc1	6	-0.31	0.9	5	.	0.9
CCOc1cccc(C2c3c(oc4cc(C)c(C)cc4c3=O)C(=O)N2CCCN(C)C)c1 (stereo unspecified)	-5	.	0.5	50	0.84	1.1
C=CCn1c(Cc2cccs2)nnc1SCC(=O)c1ccc(F)cc1	93*	1	0.4	56*	-1.6	0.1
CC(C)(C)NC(=O)COC(=O)/C=C/c1ccccc1[N+](=O)[O-]	14	-0.32	0.9	12	0.18	0.9
C=CCOc1ccc(C2N3CC4(CC)CN2CC(CC)(C3)C4=O)cc1 (stereo unspecified)	-5	0.87	1.1	-12	-2.8	1
COC(=O)[C@@]1(C)CC[C@]2(C)CC[C@@]3(C)C(=CC(=O)C4[C@@]5(C)CC[C@H](O)C(C)(C)[C@@H]5CC[C@]43C)[C@H]2C1 (stereo partly specified)	.	.	.	.	0.27	.
Cc1ccc(NC(=O)CCn2nc(C)cc2C)c(C)c1	53*	-0.45	1	-2	0.53	0.5
CCOC(=O)c1cc(C)sc1/N=C/C1=C(O)CCCC1=O	.	-0.28	.	.	.	.
SMILES	CYP2C19 inh	Pyk2 oligo antag	CYP2C9 act	CYP2C9 inh	Cav3 T inh	CYP2C19 act
Cc1noc(C)c1S(=O)(=O)Nc1ccc(C(=O)NCCc2ccccc2)cc1	-1	0.1	0.4	60*	0.42	1
N#Cc1c(NC(=O)CSc2nnc(-c3ccncc3)n2CC2CCCO2)sc2c1CCCC2 (stereo unspecified)	69*	0.21	0.1	87*	-1.6	0.3
COC(C[C@@H](O)[C@H](C)[C@@H](O)COCc1ccccc1)OC	.	.	.	.	0.31	.
CS(=O)(=O)N(CCc1ccccc1)CC(=O)NCc1cccnc1	93*	0.57	0.6	36	0.89	0.1
CCc1nc(N2CCOCC2)c(C#N)c2c1CCCC2	78*	-0.67	1.5	-45	-4.5*	0.2
Cc1cccc(NC(=O)C(c2cccc([N+](=O)[O-])c2)N2CCCCC2)c1 (stereo unspecified)	52*	-0.74	0.7	29	-8*	0.5
Cc1nn(Cc2ccc(C(=O)n3cccn3)o2)c(C)c1Br	.	0.74	.	.	-0.51	.
